Results filed as inconclusive are left out. Values without a mark were called inactive. The source made the active and inactive calls. Calls come from the whole dose curve; as a rule, active = well fitted cell-killing curve with a large enough effect; inconclusive = small, poorly fitted or top-dose-only effect, or effect the other way; inactive = no such curve, though single readings can be large or run the other way.

The nature of assay [1]: Quantitative High-Throughput drug screen in 47 multiple myeloma cell lines against the NCATS MIPE library collection: MM1R_ATCC cell viability assay (AID 1918981). Note: nearly all actives have a fitted effect of over 35% in size. Summed up: (§1)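 Readout: median RLU from CellTiter-Glo after 5 min at room temperature. Preceding step was 48 h drug treatment of 500 cells/well at 37 °C, 5% CO2, with DMSO-only and media-only control wells.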
Assay [2] can be described thus: Quantitative High-Throughput drug screen in 47 multiple myeloma cell lines against the NCATS MIPE library collection: LP1_DSMZ cell viability assay (AID 1918982). Note: nearly all actives have a fitted effect of over 35% in size. Summed up: as §1
Assay [3] in a line: Quantitative High-Throughput drug screen in 47 multiple myeloma cell lines against the NCATS MIPE library collection: KMS28PE_JCRB cell viability assay (AID 1918983). Note: nearly all actives have a fitted effect of over 35% in size. Summed up:
as §1

Assay [4] can be described thus: Quantitative High-Throughput drug screen in 47 multiple myeloma cell lines against the NCATS MIPE library collection: L363_DSMZ cell viability assay (AID 1918984). Note: nearly all actives have a fitted effect of over 40% in size. Summed up:
as §1

Assay [5] is described as follows: Quantitative High-Throughput drug screen in 47 multiple myeloma cell lines against the NCATS MIPE library collection: OCIMY7_PLB cell viability assay (AID 1918987). Note: nearly all actives have a fitted effect of over 65% in size. In a few lines: as §1
Assay [6] is described as follows: Quantitative High-Throughput drug screen in 47 multiple myeloma cell lines against the NCATS MIPE library collection: OCIMY5_PLB cell viability assay (AID 1918988). Note: nearly all actives have a fitted effect of over 65% in size. Summed up:
as §1

The nature of assay [7]: Quantitative High-Throughput drug screen in 47 multiple myeloma cell lines against the NCATS MIPE library collection: OPM1_PLB cell viability assay (AID 1918989). Note: nearly all actives have a fitted effect of over 40% in size. Summed up: as §1
The nature of assay [8]: Quantitative High-Throughput drug screen in 47 multiple myeloma cell lines against the NCATS MIPE library collection: SKMM1_PLB cell viability assay (AID 1919863). Note: nearly all actives have a fitted effect of over 35% in size. To be noted: SKMM1 myeloma viability, CellTiter-Glo ATP, 48 h; viability: hits give low values. In a few lines: as §1
The nature of assay [9]: Quantitative High-Throughput drug screen in 47 multiple myeloma cell lines against the NCATS MIPE library collection: U266_ATCC cell viability assay (AID 1919864). Note: nearly all actives have a fitted effect of over 35% in size. In a few lines:
as §1

Assay [10] can be described thus: Quantitative High-Throughput drug screen in 47 multiple myeloma cell lines against the NCATS MIPE library collection: KMS34_JCRB cell viability assay (AID 1918985). Note: nearly all actives have a fitted effect of over 40% in size. In a few lines:
as §1
Potency is the fitted concentration of half-maximal effect.

Take `CN1CCN(c2cc(C(=O)Nc3ccc4c(c3)-c3c(c(C(N)=O)nn3-c3ccc(F)cc3)CC4)c(Cl)cn2)CC1`: the Potency in assay [1] was 20.9 µM (active); in [2], 23.5 µM (active); in [3], 23.5 µM (active); in [4], 4.18 µM (active); in [5], 0.187 µM (active); in [6], 2.96 µM (active). For the same compound, the results for the Potency in [7], in assay [8] and in assay [9] were 9.35 µM (active), 26.4 µM (active) and 2.96 µM (active), respectively.
`COc1cccc2c(NCc3ccccc3)nc(-n3c(N)nc4ccccc43)nc12`: the Potency is 5.9 µM (active) in assay [1]; 9.35 µM (active) in [2]; 8.33 µM (active) in [3]; 1.32 µM (active) in assay [4]; 6.62 µM (active) in assay [10]; 2.96 µM (active) in assay [5]. For the same compound, the Potency was 7.43 µM (active) in [6], 5.26 µM (active) in assay [7], 7.43 µM (active) in assay [8] and 5.9 µM (active) in assay [9].
As for `C#Cc1cccc(Nc2ncnc3cc(OC)c(OCCCCCCC(=O)NO)cc23)c1`, the Potency in assay [1] is 0.166 µM (active); in [2] it was 0.743 µM (active); in assay [3] it was 0.118 µM (active); in [4], 0.0526 µM (active); in assay [10] it was 1.05 µM (active); in assay [5], 0.148 µM (active). The Potency was 0.0053 µM (active) in assay [6], 0.264 µM (active) in [7] and 0.418 µM (active) in [8].
As to `N#Cc1c(O)c2c(-c3ccc(-c4ccccc4O)cc3)csc2[nH]c1=O`, the Potency entry in [1], in assay [2], in [4] and in assay [10] was “inactive” throughout. The Potency in [3] is 13.2 µM (active).
Take `Nc1ccccc1NC(=O)c1ccc(CNc2nccc(-c3cccnc3)n2)cc1`: the Potency in assay [1] was 0.743 µM (active); in assay [2], 2.09 µM (active); in assay [3] it was 2.96 µM (active); in [4], 1.18 µM (active); in [10] it was 0.935 µM (active); in [5], 0.526 µM (active). For the same compound, the Potency in assay [6] was 0.833 µM (active); in [7], 0.264 µM (active); in assay [8] it was 1.66 µM (active); in assay [9], 1.66 µM (active).
Regarding `Nc1ncnc2c1c(-c1cccc(OCc3ccccc3)c1)cn2C1CC(CN2CCCC2)C1` (configuration not stated), the Potency in assay [1] is 1.66 µM (active); in assay [2] it was 5.9 µM (active); in assay [3] it was 1.05 µM (active); in assay [4], 0.332 µM (active); in assay [10] it was 11.8 µM (active); in [5], 1.48 µM (active). The Potency in assay [6] was 7.43 µM (active); in [7], 5.9 µM (active); in assay [8] it was 20.9 µM (active); in assay [9] it was 16.6 µM (active).
As for `CCCCOc1c(C(=O)c2c(F)cc(C)cc2F)cnc2n[nH]cc12`, the Potency in assay [1] is 3.72 µM (active); in assay [2], 3.32 µM (active); in assay [3], 5.9 µM (active); in [4], 3.32 µM (active); in [10], 2.35 µM (active); in [5], 4.18 µM (active). Also, the Potency was 4.18 µM (active) in assay [6], 11.8 µM (active) in assay [7], 5.26 µM (active) in assay [8] and 13.2 µM (active) in assay [9].
Take `Cc1cc(Nc2ncnc3ccc(-c4ccc(CNCCS(C)(=O)=O)o4)cc23)ccc1Oc1ccn2ncnc2c1`: the Potency in [1] was 20.9 µM (active); in [2] it was 7.43 µM (active); in assay [3], 23.5 µM (active); in assay [4] it was 0.372 µM (active); in assay [5], 9.35 µM (active); in assay [7] it was 5.9 µM (active). The figures for the Potency in assay [8] and in assay [9] were 26.4 µM (active) and 18.7 µM (active), respectively.
With `CC(C)c1nn(-c2c(Cl)cccc2Cl)c2nc(Cc3ccc(OCCO)cc3)[nH]c(=O)c12`, the Potency in assay [1] was 0.0418 µM (active); in assay [2], 0.132 µM (active); in [3], 0.296 µM (active); in [10] it was 0.118 µM (active); in assay [5], 0.0743 µM (active); in assay [6] it was 0.0743 µM (active). Further, the Potency in assay [7] is 0.132 µM (active); in assay [8], 0.332 µM (active); in assay [9] it was 0.209 µM (active).
Regarding `COC(=O)Nc1nc2ccc(C(=O)c3ccc(F)cc3)cc2[nH]1`, the Potency was 0.833 µM (active) in assay [1]; 0.935 µM (active) in assay [2]; 1.66 µM (active) in [3]; 0.935 µM (active) in assay [10]; 0.296 µM (active) in assay [5]; 0.469 µM (active) in [6]. Besides, the Potency in assay [8] is 0.469 µM (active).
As for `Cc1cc(Nc2cc(N3CCN(C)CC3)nc(C=Cc3ccccc3)n2)n[nH]1`, the Potency in assay [1] was 13.6 µM (active); in assay [2] it was 34 µM (active); in assay [3] it was 13.6 µM (active); in [10], 5.4 µM (active); in assay [5], 0.605 µM (active); in assay [6], 4.81 µM (active). Further, the Potency was 42.9 µM (active) in assay [8] and 38.2 µM (active) in [9].
In the case of `O=c1c2ccccc2nc2n1CCc1c-2[nH]c2ccccc12`, the Potency entry in assay [1], in [2], in assay [3] and in [10] was “inactive” each time. The Potency in [5] is 18.7 µM (active); in [8], 23.5 µM (active).
Regarding `Cc1cc(CN2CCN(c3c(Br)cnc4nc(-c5ccc(N6CCN(C)CC6)cc5)[nH]c34)CC2)no1`, the Potency in [1] was 13.2 µM (active); in [2], 26.4 µM (active); in assay [3], 20.9 µM (active); in assay [10] it was 5.9 µM (active); in assay [5], 1.05 µM (active); in assay [6] it was 7.43 µM (active). Also, the Potency was 4.18 µM (active) in assay [7], 10.5 µM (active) in assay [8] and 16.6 µM (active) in assay [9].
In the case of `CC(C)[C@H](C(=O)Nc1ccc(C(=O)NO)cc1)c1ccccc1`, the Potency was 0.526 µM (active) in assay [1]; 0.743 µM (active) in assay [2]; 0.833 µM (active) in assay [3]; 0.264 µM (active) in [10]; 0.418 µM (active) in assay [5]; 0.526 µM (active) in assay [6]. For the same compound, the Potency was 0.469 µM (active) in assay [7] and 1.18 µM (active) in [8].
Turning to `O=C(CCCCCCC(=O)Nc1ccc([C@H]2O[C@@H](CSc3nc(-c4ccccc4)c(-c4ccccc4)o3)C[C@@H](c3ccc(CO)cc3)O2)cc1)NO`, the Potency was 16.6 µM (active) in assay [1]; 11.8 µM (active) in assay [2]; 16.6 µM (active) in assay [3]; 6.62 µM (active) in assay [10]; 8.33 µM (active) in [5]; 11.8 µM (active) in assay [6]. The figures for the Potency in assay [7], in assay [8] and in [9] were 8.33 µM (active), 23.5 µM (active) and 13.2 µM (active), respectively.

For the origin of these results see PubChem BioAssay (NCATS).
